Assay outcomes deposited in PubChem BioAssay by The Scripps Research Institute Molecular Screening Center.
M1 PAM parental = counter-screen for M1 PAMs: effect in parental CHO-K1 cells; ATP EC20, Fluo-8 calcium fluorescence; 0% at ATP EC20, 100% at ATP max; hit rate 0.02% among 360,000; activation, % at 3 µM;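 active = activation above the run cutoff, the mean activation of all test compounds plus 3 SD, cut at about 40% in these data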;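 note: peak over basal fluorescence ratio in a 140 s read after ATP addition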
CHRM1 agonist = agonists of human M1 muscarinic receptor. CHO-K1 hM1, Fluo-8 calcium fluorescence, agonist mode; 0% DMSO, 100% acetylcholine EC100. activation, % at 3 µM. hit rate 0.33% among 360,000;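 active = activation above the run's mean compound activation plus 3 SD, cut at about 16% in these data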;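 note: peak over basal fluorescence ratio within a 140 s kinetic read after compound addition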
Target sequence (P11229 whole entry, looked up): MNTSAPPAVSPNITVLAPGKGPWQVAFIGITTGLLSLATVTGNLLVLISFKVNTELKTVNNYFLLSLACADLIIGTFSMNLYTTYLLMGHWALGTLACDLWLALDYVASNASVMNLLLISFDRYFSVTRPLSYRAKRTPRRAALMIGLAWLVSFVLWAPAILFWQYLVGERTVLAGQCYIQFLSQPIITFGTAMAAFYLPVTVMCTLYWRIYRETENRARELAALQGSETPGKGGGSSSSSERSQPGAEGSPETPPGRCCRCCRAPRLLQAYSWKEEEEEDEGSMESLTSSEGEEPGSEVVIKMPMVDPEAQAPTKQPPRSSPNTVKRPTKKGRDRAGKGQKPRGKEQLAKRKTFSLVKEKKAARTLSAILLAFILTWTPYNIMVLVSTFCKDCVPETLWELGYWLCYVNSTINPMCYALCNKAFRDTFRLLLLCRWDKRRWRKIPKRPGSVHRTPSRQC
M1 antag = blocks human M1 muscarinic receptor; AID 588852; CHO-K1 hM1, Fluo-8 calcium fluorescence, ACh EC80 antagonist; inhibition, % at 3 µM; hit rate 1.3% among 360,000;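 active = percent inhibition above its own plate's cutoff, namely the mean of that plate's compound wells plus 3 SD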;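 note: peak over basal fluorescence ratio during 140 s after agonist addition; 0% = ACh EC80 plus DMSO and 100% = DMSO alone without agonist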
CHO-K1 Ca antag = M1 antagonist counterscreen hit in parental CHO-K1 cells; ATP-induced calcium, Fluo-8 fluorescence; inhibition, % at 3 µM; hit rate 0.6% among 360,000;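 active = inhibition above a per-plate cutoff, the plate's mean sample inhibition plus 3 SD, cut at about 24% in these data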;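 note: 0% = DMSO plus EC80 ATP and 100% = DMSO alone without ATP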
M1 ag parental = M1 agonist counterscreen hit in parental CHO-K1 cells; activation, % at 3 µM; hit rate 0.48% among 360,000; AID 602248; Fluo-8 calcium fluorescence; scaled to maximal ATP response, vehicle zero; in the data active = activation above about 15%;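 note: untransfected CHO-K1 host cells lacking M1 receptor as counterscreen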
CHRM1 PAM = human CHRM1 positive allosteric modulation. P11229. hit rate 0.088% among 360,000. activation, % at 3 µM. CHO-K1 hM1, Fluo-8 calcium fluorescence, ACh EC20; 0% = ACh EC20, 100% = maximal ACh. AID 588819; in the data active = activation above about 19%, passing the limit was not always enough
* = called active by the depositor; . = not tested or not shown. In the library only some 2.3% were active in any assay of this set; here they are far more common.

SMILES	M1 PAM parental	CHRM1 agonist	M1 antag	CHO-K1 Ca antag	M1 ag parental	CHRM1 PAM
COc1cccc(C(=O)OC2CCN(C)CC2)c1	-14	-10	10	29*	-1	-9
Cc1occc1C(=O)/C(C#N)=C/c1ccc(O)c(Br)c1	12	4	-15	-5	2	14
CC(C)c1nc(SCC(=O)Nc2c[nH]c(=O)[nH]c2=O)c2cnn(-c3ccccc3)c2n1	3	-4	7	41*	-1	3
COc1ccc2cc(C(=O)N/N=C/c3sc4ccccc4c3O)ccc2c1	13	33*	15	9	9	-10
Cc1ccccc1OC(C)C(=O)N1CCN(c2ccccn2)CC1 (stereo not given)	-28	-1	4	8	1	3
O=C(NC(=S)NNC(=O)c1ccccc1O)c1ccc(F)cc1	6	33*	2	0	30*	-9
COc1ccc(S(=O)(=O)/N=C2/NC(=O)/C(=C\c3cc(OC)c(OC)cc3[N+](=O)[O-])S2)cc1	18	0	-19	-7	1	13
O=c1c(Cl)c(Cl)cnn1Cc1nnc(-c2ccccc2Br)o1	-7	86*	94*	95*	71*	-35
CN(C)CCCn1c(SCC(=O)N2c3ccccc3Sc3ccccc32)nc2ccccc2c1=O	31	-15	39*	-11	0	-27
Cc1ccc2nc(-c3ccc(F)cc3)c(Cc3cccc(Cl)c3)n2c1	-9	-7	14	32*	-1	-6
CNC(=S)N1N=C(c2ccc(OC)cc2)CC1c1ccccc1Cl (stereo not given)	-7	-8	34*	-6	1	-22
C=COC(=O)CSc1snc(SCC(=O)OC)c1C#N	11	-4	-9	-6	0	6
N#C/C(=C/c1ccc(N2CCOCC2)o1)C(=O)Nc1ccccc1	-3	50*	32	20	61*	-23
CCc1ccc2nc(N(CCCN(C)C)C(=O)c3ccc(S(=O)(=O)N4CCCC4)cc3)sc2c1	10	-5	39*	-4	6	-20
CC(C)(C)C(=O)/C=c1\[nH]c(=O)/c(=C\c2ccc(C#N)cc2)s1	-7	1	-15	25*	0	12
COc1ccc(C(=O)Nc2cccc(S(=O)(=O)N3CCCC3)c2)cc1S(=O)(=O)N1CCOCC1	-8	-7	43*	-9	0	-24
C/C=C(\C)CN1CCC(n2nccc2NC(=O)CCCc2ccccc2)CC1	11	-2	0	-9	2	2
O=C(CCNC(=O)c1ccc([N+](=O)[O-])cc1)Nc1nc2ccccc2[nH]1	-20	-2	-11	-4	0	6
CN(c1ccccc1)S(=O)(=O)c1cccc(NC(=O)c2ccc(Cl)c([N+](=O)[O-])c2)c1	-15	-2	37*	3	8	-18
CCN1CCN(c2ccc(NC(=O)CCc3c(C)nc4c(-c5ccc(F)cc5)c(C)nn4c3C)cc2)CC1	26	-9	34*	-8	1	-26
COc1cccc(N2CCN(C(=O)CCNS(=O)(=O)c3ccc(F)c(F)c3)CC2)c1	-11	1	9	10	0	8
CN(C1CCCCC1)S(=O)(=O)c1ccc2[nH]c(=O)oc2c1	19	0	-16	-13	3	12
CCCn1c2ccc(C)cc2c2nnc(SCCN3CCCCC3)nc21	-7	-10	20	-14	0	-20
O=C(Nc1ccc(OC(F)(F)F)cc1)Nc1cccc([N+](=O)[O-])c1	-1	2	34	23	16*	-14
O=C(NCCCN1CCOCC1)c1ccc2c(c1)N(Cc1cccc(Cl)c1)C(=O)CS2	-1	-11	65*	-21	2	-32
SMILES	M1 PAM parental	CHRM1 agonist	M1 antag	CHO-K1 Ca antag	M1 ag parental	CHRM1 PAM
Nc1ccn([C@@H]2O[C@H](C(=O)N3CCCN(Cc4ccccc4F)CC3)[C@@H](O)[C@H]2O)c(=O)n1	1	.	.	-8	0	.
CCOc1cc(N2CCOCC2)c(OCC)cc1NC(=O)COC(=O)c1ccc([N+](=O)[O-])o1	14	0	9	-7	1	-2
CCN(CC)S(=O)(=O)c1cc(NC(=O)C2CCN(c3ncnc4sc(C)c(C)c34)CC2)ccc1Cl	10	-3	36*	-8	2	-13
CC(Nc1nc(-c2ccncc2)nc2ccccc12)c1ccccc1 (stereo not given)	-8	-7	17	-3	0	-8
CN(C)CCCC(C)(O)C(C)(C)c1ccccc1 (stereo not given)	10	-10	-6	-2	0	6
N#CCc1nn(-c2ccc(F)cc2)c(N)c1C#N	21	-2	0	-15	3	7
CCc1nnc(NS(=O)(=O)c2ccc(NC(=O)CCC(=O)OC)cc2)s1	-8	-1	4	-5	0	1
CCOC(=O)N1CCC2(CC1)C(C#N)=C(N)Oc1c2c(C)nn1-c1cccc(Cl)c1	6	0	-2	-5	2	4
C=C1C(C(=O)Nc2ccc(OC)cc2)C1C(=O)Nc1ccc(OC)cc1 (stereo not given)	-13	-3	25*	1	0	-4
Cc1no[n+]([O-])c1COc1cccc(/C=C2\N=C(c3ccccc3)OC2=O)c1	13	-3	-10	5	-1	11
C=CCn1c(COc2ccc(F)cc2)nnc1SC(C)C(=O)NCC1CCCO1 (stereo not given)	4	-6	-7	-21	0	3
COc1cccc(N2C(=O)C3CCCN3C2c2cccs2)c1 (stereo not given)	26	18*	-6	-12	0	7
COC(=O)c1ccc(CSc2ncnc3ccccc23)o1	-6	-5	2	25*	0	0
C=CC[C@H](CC(=O)NCCO)C(=O)N[C@H](COC(=O)[C@@H](CC=C)Cc1ccc(F)cc1)Cc1ccccc1	-3	0	-5	5	0	-2
OC1(C#CCCN2CCCCC2)c2ccccc2-c2ccccc21	-2	-8	99*	-6	5	-27
COC(=O)C1=C(C)NC2=C(C(=O)CCC2)C1c1ccc(-c2ccsc2C(=O)OC)o1 (stereo not given)	-17	25*	6	23	4	-3
Cc1ccc(S(=O)(=O)NNc2nc3ccccc3nc2C(F)(F)F)cc1	18	50*	-5	-9	1	0
CCN(Cc1cc(=O)n2ccsc2n1)Cc1nc2cc(OC)c(OC)cc2c(=O)[nH]1	12	-5	-18	-8	1	4
Cn1c(CCN2CCN(c3ccccn3)CC2)nc2cc(NC(=O)COc3ccccc3)ccc21	11	0	58*	-20	9	-24
CCOC(=O)c1ccccc1-c1cn2cc(Cl)ccc2n1	1	-9	0	4	0	2
CCN(CC)CCNC(=O)CNC(=O)c1nn(-c2ccc(OC)cc2OC)c(=O)c2ccccc12	6	-10	-12	1	0	9
FC(F)(F)c1ccc(CN2C[C@@H]3C(c4ccc(C(F)(F)F)cc4)C4(c5cccnc5)CC3(C4)[C@H]2c2ccccc2)cc1 (stereo not given in full)	7	-8	-6	-9	1	2
Cc1cc(C(=O)Nc2ccc(Nc3ccccc3)cc2)ccc1[N+](=O)[O-]	3	-2	-5	-7	3	-2
